Results from PubChem BioAssay AID1159580 (chemical genetic matrix, 2015).
Where “and” joins values, the source holds several entries; their conditions need not be identical. Equal entries are not always repeated. Screen size: about 5,500 compounds; about 2,000 (36%) were called active. Roughly 18% stayed inconclusive and do not appear here. Cut-off read from the data, not from the text of the source: active = normalized growth mostly below about 0.91 (no sharp cut-off); inconclusive = no clear call, values can overlap the other calls; inactive = mostly above about 0.92. Some of the results follow.

Experiment: chemical genetic growth profiling, strain panel (AID 1159580);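 note: tested at 20 µM; growth read once vehicle control cultures reached saturation at 30 °C; 1 = growth at the plate median or of vehicle wells; lower values mean less growth of the strain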
Conditions: growth OD

Measured: normalized growth

CN1CCN(C2=Nc3ccccc3Oc3ccc(Cl)cc32)CC1
inactive: S. cerevisiae deletion strains, locus YJR075W, strain HOC1, active compounds read low 0.996 | S. cerevisiae deletion strains, locus YKL009W, strain mrt4, active compounds read low 0.98 | S. cerevisiae deletion strains, locus YKL068W, active compounds read low 0.992 | S. cerevisiae deletion strains, locus YKL085W, strain MDH1 (second series), active compounds read low 1.02 | S. cerevisiae deletion strains, locus YKL085W, strain MDH1, active compounds read low 1.02 | S. cerevisiae deletion strains, locus YKL160W, strain elf1, active compounds read low 0.958 | S. cerevisiae deletion strains, locus YKL190W, strain CNB1, active compounds read low 1 | S. cerevisiae deletion strains, locus YKR001C, strain vps1, active compounds read low 0.998 | S. cerevisiae deletion strains, locus YKR026C, strain gcn3, active compounds read low 0.983 | S. cerevisiae deletion strains, locus YKR091W, strain srl3, active compounds read low 0.975 | S. cerevisiae deletion strains, locus YLL001W, strain dnm1, active compounds read low 1 | S. cerevisiae deletion strains, locus YLL026W, active compounds read low 0.972 | S. cerevisiae deletion strains, locus YLL041C, strain sdh2, active compounds read low 0.987 | S. cerevisiae deletion strains, locus YLR027C, strain aat2, active compounds read low 0.975 | S. cerevisiae deletion strains, locus YLR039C, strain RIC1, active compounds read low 1.13 | S. cerevisiae deletion strains, locus YLR058C, strain SHM2, active compounds read low 0.986 | S. cerevisiae deletion strains, locus YLR102C, strain apc9, active compounds read low 0.994 | S. cerevisiae deletion strains, locus YLR113W, strain HOG1, active compounds read low 1.03 | S. cerevisiae deletion strains, locus YLR221C, strain rsa3, active compounds read low 1.01 | S. cerevisiae deletion strains, locus YLR258W, strain gsy2, active compounds read low 0.975 | S. cerevisiae deletion strains, locus YLR262C, strain YPT6 (second series), active compounds read low 0.992 | S. cerevisiae deletion strains, locus YLR262C, strain YPT6, active compounds read low 1.13 | S. cerevisiae deletion strains, locus YLR268W, strain sec22, active compounds read low 0.995 | S. cerevisiae deletion strains, locus YLR320W, strain mms22, active compounds read low 1.04 | S. cerevisiae deletion strains, locus YLR330W, strain CHS5, active compounds read low 0.997 | S. cerevisiae deletion strains, locus YLR342W, strain FKS1 (second series), active compounds read low 0.948 | S. cerevisiae deletion strains, locus YLR342W, strain FKS1, active compounds read low 0.994 | S. cerevisiae deletion strains, locus YLR357W, strain rsc2, active compounds read low 0.964 | S. cerevisiae deletion strains, locus YLR370C, strain arc18, active compounds read low 0.967 | S. cerevisiae deletion strains, locus YLR371W, strain rom2, active compounds read low 0.995 | S. cerevisiae deletion strains, locus YLR384C, strain iki3, active compounds read low 1 | S. cerevisiae deletion strains, locus YLR418C, strain cdc73, active compounds read low 0.988 | S. cerevisiae deletion strains, locus YML016C, strain PPZ1, active compounds read low 0.981 | S. cerevisiae deletion strains, locus YML032C, strain rad52, active compounds read low 0.989 | S. cerevisiae deletion strains, locus YML120C, strain ndi1, active compounds read low 1.01 | S. cerevisiae deletion strains, locus YML124C, strain tub3, active compounds read low 0.992 | S. cerevisiae deletion strains, locus YMR058W, strain fet3, active compounds read low 0.957 | S. cerevisiae deletion strains, locus YMR078C, strain ctf18, active compounds read low 0.979 | S. cerevisiae deletion strains, locus YMR125W, strain sto1, active compounds read low 0.942 | S. cerevisiae deletion strains, locus YMR129W, active compounds read low 0.964 | S. cerevisiae deletion strains, locus YMR205C, strain PFK2, active compounds read low 0.995 | S. cerevisiae deletion strains, locus YMR223W, strain ubp8, active compounds read low 0.976 | S. cerevisiae deletion strains, locus YMR231W, strain pep5, active compounds read low 0.982 | S. cerevisiae deletion strains, locus YMR263W, strain SAP30, active compounds read low 0.994 | S. cerevisiae deletion strains, locus YMR307W, strain GAS1, active compounds read low 0.971 and 1.01 | S. cerevisiae deletion strains, locus YNL067W, strain RPL9B, active compounds read low 1.01 | S. cerevisiae deletion strains, locus YNL071W, strain lat1, active compounds read low 1 | S. cerevisiae deletion strains, locus YNL128W, strain TEP1, active compounds read low 0.997 and 1.01 | S. cerevisiae deletion strains, locus YNL153C, strain GIM3, active compounds read low 0.995 and 1 | S. cerevisiae deletion strains, locus YNL175C, strain NOP13, active compounds read low 0.959 | S. cerevisiae deletion strains, locus YNL183C, strain NPR1, active compounds read low 0.951 | S. cerevisiae deletion strains, locus YNL197C, strain WHI3, active compounds read low 0.991 | S. cerevisiae deletion strains, locus YNL209W, strain ssb2, active compounds read low 0.968 | S. cerevisiae deletion strains, locus YNL224C, strain SQS1, active compounds read low 1 | S. cerevisiae deletion strains, locus YNL233W, strain BNI4, active compounds read low 0.997 | S. cerevisiae deletion strains, locus YNL248C, strain rpa49, active compounds read low 0.959 | S. cerevisiae deletion strains, locus YNL250W, strain rad50, active compounds read low 0.973 | S. cerevisiae deletion strains, locus YNL271C, strain bni1, active compounds read low 0.988 | S. cerevisiae deletion strains, locus YNL298W, strain CLA4, active compounds read low 1.01 | S. cerevisiae deletion strains, locus YNL307C, strain MCK1, active compounds read low 0.986 | S. cerevisiae deletion strains, locus YNL322C, strain KRE1 (second series), active compounds read low 0.958 | S. cerevisiae deletion strains, locus YNL322C, strain KRE1, active compounds read low 0.992 | S. cerevisiae deletion strains, locus YNR049C, strain mso1, active compounds read low 0.968 | S. cerevisiae deletion strains, locus YNR052C, strain pop2, active compounds read low 0.987 | S. cerevisiae deletion strains, locus YOL006C, strain TOP1, active compounds read low 0.951 | S. cerevisiae deletion strains, locus YOL012C, strain htz1 1.28 | S. cerevisiae deletion strains, locus YOL147C, strain pex11, active compounds read low 0.999 | S. cerevisiae deletion strains, locus YOR001W, strain rrp6, active compounds read low 0.995 | S. cerevisiae deletion strains, locus YOR061W, strain CKA2, active compounds read low 0.991 | S. cerevisiae deletion strains, locus YOR069W, strain VPS5, active compounds read low 0.97 | S. cerevisiae deletion strains, locus YOR070C, strain gyp1, active compounds read low 0.982 | S. cerevisiae deletion strains, locus YOR080W, strain dia2, active compounds read low 0.969 | S. cerevisiae deletion strains, locus YOR083W, strain WHI5 (second series), active compounds read low 1.01 | S. cerevisiae deletion strains, locus YOR083W, strain WHI5, active compounds read low 0.945 | S. cerevisiae deletion strains, locus YOR106W, strain vam3, active compounds read low 0.959 | S. cerevisiae deletion strains, locus YOR136W, strain idh2, active compounds read low 0.994 | S. cerevisiae deletion strains, locus YOR144C, strain elg1, active compounds read low 0.996 | S. cerevisiae deletion strains, locus YOR184W, strain ser1, active compounds read low 0.982 | S. cerevisiae deletion strains, locus YOR231W, strain MKK1, active compounds read low 1.06 | S. cerevisiae deletion strains, locus YOR265W, strain rbl2, active compounds read low 0.99 | S. cerevisiae deletion strains, locus YOR270C, strain vph1, active compounds read low 0.976 | S. cerevisiae deletion strains, locus YOR290C, strain snf2, active compounds read low 0.941 | S. cerevisiae deletion strains, locus YOR316C, strain cot1, active compounds read low 0.987 | S. cerevisiae deletion strains, locus YPL051W, strain arl3, active compounds read low 0.981 | S. cerevisiae deletion strains, locus YPL055C, strain LGE1, active compounds read low 1.02 | S. cerevisiae deletion strains, locus YPL078C, strain atp4, active compounds read low 0.999 | S. cerevisiae deletion strains, locus YPL106C, strain sse1, active compounds read low 0.946 | S. cerevisiae deletion strains, locus YPL240C, strain hsp82, active compounds read low 0.987 | S. cerevisiae deletion strains, locus YPL241C, strain CIN2, active compounds read low 0.995 and 0.994 | S. cerevisiae deletion strains, locus YPL256C, strain CLN2, active compounds read low 1.06 | S. cerevisiae deletion strains, locus YPR119W, strain clb2, active compounds read low 0.994 | S. cerevisiae deletion strains, locus YPR141C, strain kar3, active compounds read low 0.987 | S. cerevisiae deletion strains, locus YPR163C, strain tif3, active compounds read low 0.994 | S. cerevisiae deletion strains, locus YPR167C, strain met16, active compounds read low 0.993 | S. cerevisiae deletion strains, strain wtn01, active compounds read low 0.992 | S. cerevisiae strains, strain wild type, active compounds read low 0.999
